The values that follow come from PubChem BioAssay (EPA / NIEHS).

For orientation: AC50 means the midpoint of the concentration-response curve, whichever way the signal moves.

The structures appear in SMILES notation. The source made the active and inactive calls. The calls were made as follows: active = hit-call score of the fitted dose curve at least 0.9, where 1 is the maximum; inactive = score below 0.9.

Details in all cases: mRNA level, 48 h; actives raise or lower the signal
Read-out in experiment [1]: Bcl-2 (BAD) gene, BAD (gene 572)
Nature of the experiment: LTEA_HepaRG_BAD: Life Technologies and Expression Analysis (LTEA) Assay for Bcl-2 (BAD) gene using HepaRG (AID 2283469). The essentials:
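HepaRG, 48 h exposure, 8-pt half-log curve from 100 uM in 0.5% DMSO, duplicates. Readout: TaqMan qRT-PCR for BAD mRNA, housekeeping-normalised (ACTB/GAPDH/POLR2A); gain or loss fitted against DMSO baseline.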

Read-out in experiment [2]: Bcl-2 (BAX) gene, BAX (gene 581)
In words: LTEA_HepaRG_BAX: Life Technologies and Expression Analysis (LTEA) Assay for Bcl-2 (BAX) gene using HepaRG (AID 2283470). The essentials: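 Cells were thawed, plated for 48 h, moved to serum-free induction medium and dosed for 48 h (highest concentration 100 uM, half-log steps, 0.5% DMSO). Total RNA was then analysed for BAX expression by qRT-PCR.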

Read-out in experiment [3]: adenosine kinase (ADK) gene, ADK (gene 132)
Nature of the experiment: LTEA_HepaRG_ADK: Life Technologies and Expression Analysis (LTEA) Assay for adenosine kinase (ADK) gene using HepaRG (AID 2283471). The essentials:
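HepaRG (human liver), 48 h chemical exposure, 8-pt half-log series, top 100 uM, 0.5% DMSO vehicle. Readout: ADK mRNA by qRT-PCR vs housekeeping genes; bidirectional curve fit relative to DMSO baseline.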

Read-out in experiment [4]: Alpha-fetoprotein (AFP) gene, AFP (gene 174)
In words: LTEA_HepaRG_AFP: Life Technologies and Expression Analysis (LTEA) Assay for Alpha-fetoprotein (AFP) gene using HepaRG (AID 2283472). In outline:
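Chemicals were tested on differentiated HepaRG cells for 48 hours at eight concentrations up to 100 uM, with 0.5% DMSO as vehicle. AFP expression was then quantified by qRT-PCR and analyzed for gain or loss relative to DMSO.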

Read-out in the next experiment: BCL2L11 (gene 10018)
Nature of the experiment: LTEA_HepaRG_BCL2L11: Life Technologies and Expression Analysis (LTEA) Assay for Bcl-2 (BCL2L11) gene using HepaRG (AID 2283473). In outline:
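Differentiated human HepaRG cells were exposed 48 h in serum-free induction medium to eight half-log concentrations up to 100 uM in 0.5% DMSO, in duplicate. BCL2L11 mRNA was quantified by TaqMan qRT-PCR, normalized to ACTB, GAPDH and POLR2A; induction or repression fitted versus DMSO.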

Read-out in experiment [5]: Apolipoprotein A-V (APOA5) gene, APOA5 (gene 116519)
In words: LTEA_HepaRG_APOA5: Life Technologies and Expression Analysis (LTEA) Assay for Apolipoprotein A-V (APOA5) gene using HepaRG (AID 2283474). The essentials:
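Differentiated HepaRG cells in serum-free induction medium, exposed 48 h in duplicate to eight half-log concentrations topping at 100 uM (0.5% DMSO). APOA5 mRNA by Fluidigm TaqMan qRT-PCR, normalized to ACTB, GAPDH and POLR2A; bidirectional fit versus DMSO.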

Read-out in experiment [6]: Apoptosis regulator Bcl-2 (Homo sapiens) (UniProt P10415)
In words: LTEA_HepaRG_BCL2: Life Technologies and Expression Analysis (LTEA) Assay for Bcl-2 gene using HepaRG (AID 2283475). In outline: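 Plated human HepaRG cells are exposed to test chemicals for 48 h across eight concentrations from 100 uM downward in half-log steps (0.5% DMSO). BCL2 expression is then measured by qRT-PCR with housekeeping normalisation and fitted bidirectionally against vehicle.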

Read-out in the next experiment: Caspase-3 (Homo sapiens) (UniProt P42574)
In words: LTEA_HepaRG_CASP3: Life Technologies and Expression Analysis (LTEA) Assay for cysteine-aspartic acid protease (CASP3) using HepaRG (AID 2283477). The essentials:
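Differentiated HepaRG cells, plated 48 h, were treated in duplicate in serum-free induction medium for 48 h with eight half-log concentrations up to 100 uM in 0.5% DMSO. CASP3 mRNA measured by qRT-PCR, normalized to ACTB, GAPDH, POLR2A.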

Read-out in experiment [7]: Cytochrome P450 (CYP24A1), CYP24A1 (gene 1591)
Nature of the experiment: LTEA_HepaRG_CYP24A1: Life Technologies and Expression Analysis (LTEA) Assay for Cytochrome P450 (CYP24A1) using HepaRG (AID 2283478). In outline:
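HepaRG cells plated 48 h, then exposed in duplicate in serum-free induction medium for 48 h to 8-point half-log series from 100 uM in 0.5% DMSO. CYP24A1 mRNA by Fluidigm qRT-PCR, normalized to ACTB, GAPDH, POLR2A; bidirectional fit versus DMSO.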

Read-out in experiment [8]: Cytochrome P450 (CYP1A2), CYP1A2 (gene 1544)
Nature of the experiment: LTEA_HepaRG_CYP1A2: Life Technologies and Expression Analysis (LTEA) Assay for Cytochrome P450 (CYP1A2) using HepaRG (AID 2283479). In outline:
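Differentiated human HepaRG cells in serum-free induction medium exposed 48 hours in duplicate to 8 half-log concentrations from 100 uM, 0.5% DMSO. CYP1A2 mRNA quantified by qRT-PCR, normalized to ACTB, GAPDH and POLR2A; bidirectional fitting versus DMSO.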

Read-out in experiment [9]: cysteine-aspartic acid protease (CASP8), CASP8 (gene 841)
Nature of the experiment: LTEA_HepaRG_CASP8: Life Technologies and Expression Analysis (LTEA) Assay for cysteine-aspartic acid protease (CASP8) using HepaRG (AID 2283480). The essentials: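 qRT-PCR readout of CASP8 mRNA, normalized to three housekeeping genes, after 48 h chemical exposure of HepaRG cells; 8-point half-log series, top 100 uM, 0.5% DMSO vehicle. Bidirectional curve fitting against DMSO baseline.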

Read-out in experiment [10]: Cytochrome P450 (CYP2B6), CYP2B6 (gene 1555)
In words: LTEA_HepaRG_CYP2B6: Life Technologies and Expression Analysis (LTEA) Assay for Cytochrome P450 (CYP2B6) using HepaRG (AID 2283481). In outline:
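Differentiated human HepaRG cells in serum-free induction medium, dosed in duplicate for 48 h over 8 half-log concentrations topping at 100 uM (0.5% DMSO). CYP2B6 mRNA measured by TaqMan qRT-PCR, normalized to ACTB, GAPDH, POLR2A; bidirectional fit versus DMSO.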

Read-out in experiment [11]: Cytochrome P450 2C19 (Homo sapiens) (UniProt P33261)
In words: LTEA_HepaRG_CYP2C19: Life Technologies and Expression Analysis (LTEA) Assay for CYP2C19 using HepaRG (AID 2283482). The essentials:
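Differentiated HepaRG cells in serum-free induction medium exposed 48 h in duplicate, 8 concentrations from 100 uM by half-log steps in 0.5% DMSO. CYP2C19 mRNA measured by TaqMan qRT-PCR, normalized to ACTB, GAPDH, POLR2A. Bidirectional fit versus DMSO.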

Read-out in the next experiment: CYP2C8 (gene 1558)
In words: LTEA_HepaRG_CYP2C8: Life Technologies and Expression Analysis (LTEA) Assay for CYP2C8 using HepaRG (AID 2283483). In outline: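 HepaRG (human liver line), 48 h chemical exposure, 8-pt half-log series from 100 uM, 0.5% DMSO vehicle. Readout: CYP2C8 transcript by qRT-PCR, housekeeping-normalized. Bidirectional fit vs DMSO baseline.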

Read-out in another experiment: CYP2E1 (gene 1571)
In words: LTEA_HepaRG_CYP2E1: Life Technologies and Expression Analysis (LTEA) Assay for CYP2E1 using HepaRG (AID 2283485). The essentials: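 Readout is qRT-PCR of CYP2E1 mRNA, normalized to three housekeeping genes and fitted bidirectionally against 0.5% DMSO. HepaRG cells were dosed 48 h at eight concentrations, highest 100 uM with half-log dilutions.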

Read-out in experiment [12]: Cytochrome P450 3A4 (Homo sapiens) (UniProt P08684)
Nature of the experiment: LTEA_HepaRG_CYP3A4: Life Technologies and Expression Analysis (LTEA) Assay for CYP3A4 using HepaRG (AID 2283487). In outline: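 CYP3A4 transcript measured by TaqMan qRT-PCR and normalized to three housekeeping genes after 48 h chemical exposure of human HepaRG cells. Top concentration 100 uM, half-log steps, 0.5% DMSO vehicle; gain or loss fitted against DMSO baseline.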

Read-out in experiment [13]: DNA damage-inducible transcript 3 (DDIT3), DDIT3 (gene 1649)
Nature of the experiment: LTEA_HepaRG_DDIT3: Life Technologies and Expression Analysis (LTEA) Assay for DNA damage-inducible transcript 3 (DDIT3) using HepaRG (AID 2283488). The essentials: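 Cells are human HepaRG liver cells treated for 48 h with eight half-log concentrations up to 100 uM in 0.5% DMSO. Transcript levels come from qRT-PCR normalized to three housekeeping genes, with activity fitted in both directions relative to vehicle.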

Sequence of Apoptosis regulator Bcl-2 (Homo sapiens) (P10415 whole entry, looked up): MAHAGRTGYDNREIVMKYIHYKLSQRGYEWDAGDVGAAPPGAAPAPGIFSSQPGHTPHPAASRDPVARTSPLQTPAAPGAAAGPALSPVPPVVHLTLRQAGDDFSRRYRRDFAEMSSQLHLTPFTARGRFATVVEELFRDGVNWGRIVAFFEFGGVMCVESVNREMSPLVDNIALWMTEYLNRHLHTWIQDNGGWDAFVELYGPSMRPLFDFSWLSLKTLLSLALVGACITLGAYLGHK
Sequence of Cytochrome P450 3A4 (Homo sapiens) (P08684 whole entry, looked up): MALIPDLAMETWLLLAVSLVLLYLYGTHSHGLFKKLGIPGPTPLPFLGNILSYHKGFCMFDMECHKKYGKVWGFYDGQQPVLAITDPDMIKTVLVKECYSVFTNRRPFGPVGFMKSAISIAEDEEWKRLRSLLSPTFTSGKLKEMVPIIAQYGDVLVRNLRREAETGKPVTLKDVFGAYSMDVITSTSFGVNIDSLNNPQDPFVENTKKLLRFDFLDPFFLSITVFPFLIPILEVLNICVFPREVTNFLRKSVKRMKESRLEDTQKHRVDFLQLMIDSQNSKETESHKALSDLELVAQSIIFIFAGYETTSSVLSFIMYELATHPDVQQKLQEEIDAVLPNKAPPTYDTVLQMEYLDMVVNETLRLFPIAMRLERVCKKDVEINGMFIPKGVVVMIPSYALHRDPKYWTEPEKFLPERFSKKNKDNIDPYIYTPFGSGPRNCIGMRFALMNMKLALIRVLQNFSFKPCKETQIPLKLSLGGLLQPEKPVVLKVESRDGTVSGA
Sequence of Cytochrome P450 2C19 (Homo sapiens) (P33261 whole entry, looked up): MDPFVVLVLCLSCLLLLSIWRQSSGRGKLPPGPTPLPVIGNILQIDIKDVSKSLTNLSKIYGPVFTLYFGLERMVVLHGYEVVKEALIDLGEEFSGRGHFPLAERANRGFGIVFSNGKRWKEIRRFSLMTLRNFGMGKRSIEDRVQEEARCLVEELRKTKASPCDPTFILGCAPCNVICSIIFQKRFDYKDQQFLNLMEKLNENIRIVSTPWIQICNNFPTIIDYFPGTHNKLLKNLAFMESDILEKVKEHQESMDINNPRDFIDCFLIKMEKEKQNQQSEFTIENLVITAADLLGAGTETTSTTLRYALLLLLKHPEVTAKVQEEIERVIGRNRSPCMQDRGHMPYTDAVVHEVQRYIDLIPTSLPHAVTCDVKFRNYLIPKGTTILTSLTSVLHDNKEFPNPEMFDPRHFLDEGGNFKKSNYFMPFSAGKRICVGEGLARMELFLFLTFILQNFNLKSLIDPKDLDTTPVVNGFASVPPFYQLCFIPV
Sequence of Caspase-3 (Homo sapiens) (P42574 whole entry, looked up): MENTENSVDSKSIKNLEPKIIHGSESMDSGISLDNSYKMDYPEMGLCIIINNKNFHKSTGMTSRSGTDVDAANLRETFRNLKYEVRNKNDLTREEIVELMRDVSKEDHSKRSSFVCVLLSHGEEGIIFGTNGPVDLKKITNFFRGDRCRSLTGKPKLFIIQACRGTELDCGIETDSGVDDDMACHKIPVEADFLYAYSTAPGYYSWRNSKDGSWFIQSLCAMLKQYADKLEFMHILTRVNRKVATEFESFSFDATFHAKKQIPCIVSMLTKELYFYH

`O=C(c1ccc(O)cc1O)c1ccc(O)cc1O`: the result (in [1]; in [2]; in experiment [3]; in [4]; in the experiment with BCL2L11 (gene 10018); in experiment [5]) was inactive. Moreover, the call (in experiment [6]; with Caspase-3 (Homo sapiens); in experiment [7]; in experiment [8]; in experiment [9]; in experiment [10]) was inactive. The compound was classed as inactive (in experiment [11]; in the experiment with CYP2C8 (gene 1558); with CYP2E1 (gene 1571); in experiment [12]).

For the compound `C#CCOC(=O)[C@@H](C)Oc1ccc(Oc2ncc(Cl)cc2F)cc1`, the result (in [1]; in experiment [2]; in [3]; in [4]; with BCL2L11 (gene 10018); in experiment [5]) was inactive. In addition, the result (in experiment [6]; with Caspase-3 (Homo sapiens); in experiment [7]; in [8]; in experiment [9]; in [10]) was inactive. In addition, the compound was called inactive (in [11]; with CYP2C8 (gene 1558); with CYP2E1 (gene 1571); in experiment [12]; in [13]).

On to `CC(C)CCCCCCc1ccc(O)cc1`, for which the result (in experiment [1]; in [2]; in [3]; in experiment [4]; in the experiment with BCL2L11 (gene 10018); in experiment [5]) was inactive. For the same compound, the outcome (in experiment [6]; in the experiment with Caspase-3 (Homo sapiens); in experiment [7]; in [8]; in experiment [9]; in experiment [10]) was inactive. In addition, the call (in [11]; with CYP2C8 (gene 1558); with CYP2E1 (gene 1571)) was inactive. In addition, in [12], the AC50 was 50 µM (active).

For `CCCOC(=O)NCCCN(C)C`, the result (in [1]; in experiment [2]; in [3]; in experiment [4]; in the experiment with BCL2L11 (gene 10018); in [5]) was inactive. Moreover, the compound was classed as inactive (in [6]; in the experiment with Caspase-3 (Homo sapiens); in experiment [7]; in experiment [8]; in experiment [9]; in experiment [10]). The compound was called inactive (in experiment [11]; with CYP2C8 (gene 1558); with CYP2E1 (gene 1571); in [12]).
